The values below come from PubChem BioAssay.

Chain of Pro-neuregulin-1, membrane-bound isoform (Homo sapiens) (Q02297 whole entry, looked up, canonical isoform): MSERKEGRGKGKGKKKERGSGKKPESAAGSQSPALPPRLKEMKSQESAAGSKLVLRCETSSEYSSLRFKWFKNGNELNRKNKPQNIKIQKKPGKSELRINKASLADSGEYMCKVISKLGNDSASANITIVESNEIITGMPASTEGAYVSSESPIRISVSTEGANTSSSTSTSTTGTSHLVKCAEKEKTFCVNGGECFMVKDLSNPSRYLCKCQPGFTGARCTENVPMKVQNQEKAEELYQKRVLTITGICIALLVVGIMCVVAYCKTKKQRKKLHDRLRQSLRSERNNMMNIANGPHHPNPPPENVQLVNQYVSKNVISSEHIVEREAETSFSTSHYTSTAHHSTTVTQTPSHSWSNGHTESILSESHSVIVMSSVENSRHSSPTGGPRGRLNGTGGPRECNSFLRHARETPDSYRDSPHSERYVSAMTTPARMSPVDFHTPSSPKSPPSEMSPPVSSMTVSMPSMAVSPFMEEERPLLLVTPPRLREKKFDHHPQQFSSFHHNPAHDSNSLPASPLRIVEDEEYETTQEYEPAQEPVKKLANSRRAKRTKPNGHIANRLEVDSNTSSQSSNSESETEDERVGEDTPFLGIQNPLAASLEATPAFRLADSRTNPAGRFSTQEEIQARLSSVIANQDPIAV

The target of one test is Neurogenic locus notch homolog protein 2 (Homo sapiens) (UniProt Q04721). The test is described as follows: Notch2 binders on small-molecule microarrays, primary screen, biochemical, small-molecule microarray, 635 nm fluorescence, stem cell growth factors (AID 1073). The conditions noted are these: Notch2 binding, higher = more signal.
Chain of Neurogenic locus notch homolog protein 2 (Homo sapiens) (Q04721 whole entry, looked up): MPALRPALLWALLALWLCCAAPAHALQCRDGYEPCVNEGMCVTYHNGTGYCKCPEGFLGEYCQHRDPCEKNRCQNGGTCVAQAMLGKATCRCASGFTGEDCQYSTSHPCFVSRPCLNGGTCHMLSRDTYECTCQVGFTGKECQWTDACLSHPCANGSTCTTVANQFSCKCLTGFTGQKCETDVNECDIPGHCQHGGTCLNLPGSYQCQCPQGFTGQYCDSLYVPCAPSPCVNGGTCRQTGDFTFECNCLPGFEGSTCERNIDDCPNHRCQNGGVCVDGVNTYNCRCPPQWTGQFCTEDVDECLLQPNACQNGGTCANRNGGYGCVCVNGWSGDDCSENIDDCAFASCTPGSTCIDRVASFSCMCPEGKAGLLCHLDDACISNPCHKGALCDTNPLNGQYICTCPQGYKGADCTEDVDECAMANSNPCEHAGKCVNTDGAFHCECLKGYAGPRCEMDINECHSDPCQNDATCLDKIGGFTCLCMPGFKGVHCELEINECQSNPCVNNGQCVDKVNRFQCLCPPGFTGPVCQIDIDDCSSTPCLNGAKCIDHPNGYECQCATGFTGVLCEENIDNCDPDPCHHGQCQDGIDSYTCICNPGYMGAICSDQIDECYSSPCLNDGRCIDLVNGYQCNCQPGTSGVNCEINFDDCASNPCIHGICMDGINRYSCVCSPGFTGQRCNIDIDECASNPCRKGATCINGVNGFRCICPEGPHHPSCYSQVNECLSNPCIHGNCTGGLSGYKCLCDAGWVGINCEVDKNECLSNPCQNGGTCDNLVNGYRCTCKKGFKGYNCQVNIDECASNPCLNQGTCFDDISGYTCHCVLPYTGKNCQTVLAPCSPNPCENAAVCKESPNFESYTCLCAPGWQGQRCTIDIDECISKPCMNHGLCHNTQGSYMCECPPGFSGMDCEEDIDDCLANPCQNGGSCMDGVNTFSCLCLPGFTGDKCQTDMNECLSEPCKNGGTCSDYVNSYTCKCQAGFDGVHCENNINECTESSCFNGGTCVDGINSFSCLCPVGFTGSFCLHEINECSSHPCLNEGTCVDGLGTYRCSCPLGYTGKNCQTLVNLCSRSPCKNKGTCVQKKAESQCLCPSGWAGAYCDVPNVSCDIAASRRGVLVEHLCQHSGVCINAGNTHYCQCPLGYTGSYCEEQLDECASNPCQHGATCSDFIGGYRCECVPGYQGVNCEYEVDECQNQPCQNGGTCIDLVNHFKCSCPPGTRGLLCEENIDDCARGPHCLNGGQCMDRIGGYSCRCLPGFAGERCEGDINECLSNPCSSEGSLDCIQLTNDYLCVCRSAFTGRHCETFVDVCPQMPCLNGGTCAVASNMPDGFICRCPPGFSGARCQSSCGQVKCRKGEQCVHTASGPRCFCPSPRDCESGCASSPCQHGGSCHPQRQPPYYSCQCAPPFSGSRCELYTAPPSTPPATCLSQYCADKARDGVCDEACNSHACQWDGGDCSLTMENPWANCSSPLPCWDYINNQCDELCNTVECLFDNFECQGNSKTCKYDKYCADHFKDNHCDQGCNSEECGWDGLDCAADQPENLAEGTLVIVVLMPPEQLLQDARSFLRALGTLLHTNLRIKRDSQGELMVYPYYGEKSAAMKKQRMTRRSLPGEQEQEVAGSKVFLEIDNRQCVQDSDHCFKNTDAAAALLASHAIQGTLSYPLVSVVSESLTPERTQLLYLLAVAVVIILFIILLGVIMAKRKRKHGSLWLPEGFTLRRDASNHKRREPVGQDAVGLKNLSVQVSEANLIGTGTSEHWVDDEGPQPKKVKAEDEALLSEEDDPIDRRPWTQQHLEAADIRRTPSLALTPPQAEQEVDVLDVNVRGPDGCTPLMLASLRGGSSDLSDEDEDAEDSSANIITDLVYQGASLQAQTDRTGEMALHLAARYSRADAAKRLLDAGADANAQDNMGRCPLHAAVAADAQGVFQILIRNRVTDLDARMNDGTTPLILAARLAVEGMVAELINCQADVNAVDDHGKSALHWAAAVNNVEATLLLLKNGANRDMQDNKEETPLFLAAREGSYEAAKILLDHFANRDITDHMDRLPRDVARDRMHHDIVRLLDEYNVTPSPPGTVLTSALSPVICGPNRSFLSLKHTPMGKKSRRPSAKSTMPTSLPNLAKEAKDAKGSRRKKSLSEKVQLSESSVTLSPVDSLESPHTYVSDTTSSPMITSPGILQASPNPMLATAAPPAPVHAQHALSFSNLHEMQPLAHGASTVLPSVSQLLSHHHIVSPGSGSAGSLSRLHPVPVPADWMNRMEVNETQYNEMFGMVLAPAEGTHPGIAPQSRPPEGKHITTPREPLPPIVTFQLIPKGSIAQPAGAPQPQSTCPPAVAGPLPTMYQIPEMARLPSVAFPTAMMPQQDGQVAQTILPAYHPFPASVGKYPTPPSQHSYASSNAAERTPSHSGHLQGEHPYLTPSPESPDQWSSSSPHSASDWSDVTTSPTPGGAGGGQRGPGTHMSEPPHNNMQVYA
In the case of `O=C1O[C@@H](c2ccccc2)[C@@H](c2ccccc2)N2[C@@H](c3ccc(OCCO)cc3)[C@]3(C(=O)Nc4ccc(C#CC5=CCCCC5)cc43)[C@@H](C(=O)N3CCCCCCC3)[C@H]12`, the composite z-score was 1.49. For `CC(C)NC(=O)[C@@]1(Cc2ccccc2I)c2ccccc2C(=O)N(Cc2ccccc2Cl)[C@H]1c1ccc(CO)cc1`, the composite z-score came out at 0.917. Compound `COc1ccc([Si](C)(C)[C@H]2[C@H](CCO)O[C@@]3(C(=O)N(Cc4ccccc4)c4ccc(N5CCCCC5=O)cc43)[C@@H]2C)cc1` returned a composite z-score of 0.333. The compound `COc1ccc([C@H]2C[C@H]3C(Br)=C[C@@]2(CO)C(=O)[C@]32CO2)cc1` showed a composite z-score of 0.269.

For the compound `CO[C@H]1O[C@H](CO)[C@@H](OC(=O)Nc2ccc(Oc3ccccc3)cc2)[C@H](OC(=O)Nc2ccc3c(c2)OCO3)[C@@H]1OC(=O)Nc1ccc2c(c1)OCO2`, the composite z-score came to 1.55. `O=C(NC1CC1)[C@@H]1c2ccccc2C(=O)N(C2Cc3ccccc3C2)[C@H]1c1ccc(CO)cc1` showed a composite z-score of 1.01. Consider `CC(C)=CCCC(C)=CC(O)C1C=CC2C(=O)N(c3ccccc3)C(=O)C2N1Nc1ccc(C(C)C)cc1` (stereo not drawn), for which the composite z-score turned out to be 1.21.

`C=CC[C@]1(C(N)=O)N=C(c2ccc(OCCCO)cc2)O[C@H]1c1ccccc1` returned a composite z-score of 0.494. `COc1cc2c(cc1O)C(c1cccs1)N(Cc1cccc(OC(F)(F)F)c1)CC2` (stereo not drawn) showed a composite z-score of 0.192.

The compound `C=C(CCCC)C(=O)CC[C@@H](OC(C)=O)c1ccc(CO)o1` came in with a composite z-score of -0.426. `O=C(CS)NCCCCCNC(=O)[C@H]1C[C@H]2C(=O)NCC(=O)N2[C@H]1c1ccc(O)cc1`: the composite z-score was -1.4. Compound `COC(=O)[C@H](Cc1ccccc1)N[C@H](/C=C/C1CC1)[C@@H](O)Cc1ccccc1` registered a composite z-score of -0.567. The compound `C=C(CCCC)C(=O)CC[C@H](OC(=O)c1cccnc1)c1ccc(OCCO)cc1` returned a composite z-score of -0.65.

The compound `O=C1O[C@@H](c2ccccc2)[C@@H](c2ccccc2)N2[C@@H](c3ccccc3OCCO)[C@]3(C(=O)Nc4ccc(C#CC5(O)CCCCCC5)cc43)[C@@H](C(=O)N3CCN(c4ncccn4)CC3)[C@H]12` showed a composite z-score of -0.116.

Regarding `C=CCN1C(=O)[C@]2(O[C@H](CCO)[C@@H]([Si](C)(C)c3ccc(OC)cc3)[C@@H]2C)c2cc(N(C=O)c3ccccc3)ccc21`, the composite z-score worked out at 0.425. Take `C=C(C(=O)CC[C@H](OC(C)=O)c1ccccc1OCCO)C(C)C`: the composite z-score was -0.926.

`COC(=O)[C@@]1(Cc2ccc(OC)cc2)[C@H]2c3cc(C(=O)N4CCCC4)n(Cc4nc5ccccc5[nH]4)c3C[C@H]2CN1C(=O)c1ccccc1`: the composite z-score turned out to be 1.82. `CC(c1ccccc1)C(O)C1C=CC2C(=O)N(c3ccccc3)C(=O)C2N1Nc1ccccc1` (stereo not drawn): the composite z-score worked out at 1.55. Compound `CCCC[C@H]1C[C@@H]1[C@@H]1N(P(=O)(c2ccccc2)c2ccccc2)C[C@@](O)(c2ccccc2)CC12CC2` yielded a composite z-score of 1.45.

`COCC(=C=CC[C@H](O)c1ccccc1OCCO)CCO` showed a composite z-score of -0.626.

On to `O=C1C[C@@](C(=O)NCc2ccccc2)(c2ccc([N+](=O)[O-])cc2)[C@@H](c2ccc(CO)cc2)N1CC12CC3CC(CC(C3)C1)C2`, for which the composite z-score came to 0.815.

`COC(=O)c1c(CC[C@@H](CO)NC(=O)N[C@H](Cc2ccccc2)Cn2cc(-c3ccccn3)nn2)oc(C(C)=O)c1C(=O)OC` gave a composite z-score of -0.143. In the case of `COC(=O)[C@]1(CCC(=O)OC(C)(C)C)N=C(c2ccc(OCCCO)cc2)O[C@@H]1c1ccccc1`, the composite z-score is -0.668.

The next test concerns the target Pro-neuregulin-1, membrane-bound isoform (Homo sapiens) (UniProt Q02297). The test is described as follows: NRG1 binders on small-molecule microarrays, primary screen, psychiatric disease protein project, biochemical, small-molecule microarray, fluorescence 635/667 (AID 1075).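 Note: score combines 667 nm spot fluorescence with signal to noise.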 The following applies: NRG1 binding, 635 nm fluorescence, higher = more signal.
Compound `CC#CC(=O)Oc1ccc(Br)cc1C=CC(=O)OCC` displayed a composite z-score of 0.334. `CCCC(=O)N(CCc1c[nH]c2ccccc12)[C@@H]1CC(C(=O)NCCO)=C[C@H](Oc2c(I)cc(CO)cc2OC)[C@H]1O` returned a composite z-score of -0.0724. In turn, `COCCOC(=O)N1C(=O)[C@@]2(c3ccccc31)[C@H](C(=O)N1CCCCCCC1)[C@H]1C(=O)O[C@H](c3ccccc3)[C@H](c3ccccc3)N1[C@@H]2c1ccc(OCCO)cc1` returned a composite z-score of 2.93. For the compound `CCOC(=O)C[C@H]1[C@H](OC(=O)c2cc3ccccc3oc2=O)[C@@H](NC(=O)CC(C)C)c2cc(OCCCO)ccc2N1C(=O)c1ccccc1`, the composite z-score was -0.0698. The compound `O=C1OCC=C[C@H]2OC34C=CCN(CCN5CCOCC5)C(=O)[C@H]3N(CCO)C(=O)[C@@H]4[C@@H]12` (stereo partly drawn) showed a composite z-score of 0.605. With `COCC(=C=CC[C@H](O)c1cccc(OCCO)c1)CCO`, the composite z-score was 1.12. The same measure, in the same setting: then `C#CCN1[C@H](/C=C/C2CC2)[C@H](Cc2ccccc2)OC(=O)[C@@H]1Cc1ccccc1`, with 0.153. `O[C@@H](Cc1ccccc1)[C@@H](/C=C/C1CC1)NCc1cccc(Cl)c1` yielded a composite z-score of -0.146. With `C=C(/C(=C/C[C@H](OC(C)=O)c1ccc(OCCO)cc1)c1cc(C(=O)OC)ccc1OC)C(C)C`, the composite z-score was found to be 1.17. With `CCCC[C@@H]1C[C@H]1[C@@H](NC(=O)c1cccnc1)c1ccc(Cl)cc1`, the composite z-score is -0.549.

In the case of `CC(C)[C@@H](C(=O)O)n1cc(C2(O)CCCCC2)nn1`, the composite z-score worked out at 0.394. Regarding `CC(C)CCC[C@@H](C)[C@H]1CC[C@@]2(C)C3=C(CC[C@]12C)[C@@]1(C)CC[C@H](OC(=O)c2ccc(C(F)(F)F)nc2)C(C)(C)C1CC3` (stereo partly drawn), the composite z-score is -0.323. On the same count and under the same terms, the figure for `O=C1O[C@@H](c2ccccc2)[C@@H](c2ccccc2)N2[C@@H](c3ccc(OCCO)cc3)[C@]3(C(=O)Nc4ccc(C#CC5=CCCCC5)cc43)[C@@H](C(=O)N3CCCCCCC3)[C@H]12` is 1.38; for `CC(C)NC(=O)[C@@]1(Cc2ccccc2I)c2ccccc2C(=O)N(Cc2ccccc2Cl)[C@H]1c1ccc(CO)cc1` it is 1.19. For `COc1ccc([Si](C)(C)[C@H]2[C@H](CCO)O[C@@]3(C(=O)N(Cc4ccccc4)c4ccc(N5CCCCC5=O)cc43)[C@@H]2C)cc1`, the composite z-score came out at 0.39.

In turn, `COc1ccc([C@H]2C[C@H]3C(Br)=C[C@@]2(CO)C(=O)[C@]32CO2)cc1` yielded a composite z-score of -0.202.

The compound `CO[C@H]1O[C@H](CO)[C@@H](OC(=O)Nc2ccc(Oc3ccccc3)cc2)[C@H](OC(=O)Nc2ccc3c(c2)OCO3)[C@@H]1OC(=O)Nc1ccc2c(c1)OCO2` registered a composite z-score of 0.516. Same read-out and setting: the figure for `O=C(NC1CC1)[C@@H]1c2ccccc2C(=O)N(C2Cc3ccccc3C2)[C@H]1c1ccc(CO)cc1` is 0.639; for `CC(C)=CCCC(C)=CC(O)C1C=CC2C(=O)N(c3ccccc3)C(=O)C2N1Nc1ccc(C(C)C)cc1` (stereo not drawn) it is 1.63; for `C=CC[C@]1(C(N)=O)N=C(c2ccc(OCCCO)cc2)O[C@H]1c1ccccc1` it is 1.92. As to `COc1cc2c(cc1O)C(c1cccs1)N(Cc1cccc(OC(F)(F)F)c1)CC2` (stereo not drawn), the composite z-score was 1.39. On the same count and under the same terms, then `C=C(CCCC)C(=O)CC[C@@H](OC(C)=O)c1ccc(CO)o1`, with -0.306; and `O=C(CS)NCCCCCNC(=O)[C@H]1C[C@H]2C(=O)NCC(=O)N2[C@H]1c1ccc(O)cc1`, with -0.83.

As for `COC(=O)[C@H](Cc1ccccc1)N[C@H](/C=C/C1CC1)[C@@H](O)Cc1ccccc1`, the composite z-score was -0.0373. Same read-out and setting: then `C=C(CCCC)C(=O)CC[C@H](OC(=O)c1cccnc1)c1ccc(OCCO)cc1`, with 0.766; and `O=C1O[C@@H](c2ccccc2)[C@@H](c2ccccc2)N2[C@@H](c3ccccc3OCCO)[C@]3(C(=O)Nc4ccc(C#CC5(O)CCCCCC5)cc43)[C@@H](C(=O)N3CCN(c4ncccn4)CC3)[C@H]12`, with 0.893; and `C=CCN1C(=O)[C@]2(O[C@H](CCO)[C@@H]([Si](C)(C)c3ccc(OC)cc3)[C@@H]2C)c2cc(N(C=O)c3ccccc3)ccc21`, with 0.495. `C=C(C(=O)CC[C@H](OC(C)=O)c1ccccc1OCCO)C(C)C` had a composite z-score of -0.49. Compound `COC(=O)[C@@]1(Cc2ccc(OC)cc2)[C@H]2c3cc(C(=O)N4CCCC4)n(Cc4nc5ccccc5[nH]4)c3C[C@H]2CN1C(=O)c1ccccc1` returned a composite z-score of 2.11. The same measure, in the same setting: the figure for `CC(c1ccccc1)C(O)C1C=CC2C(=O)N(c3ccccc3)C(=O)C2N1Nc1ccccc1` (stereo not drawn) is 1.53; for `CCCC[C@H]1C[C@@H]1[C@@H]1N(P(=O)(c2ccccc2)c2ccccc2)C[C@@](O)(c2ccccc2)CC12CC2` it is 0.862; for `COCC(=C=CC[C@H](O)c1ccccc1OCCO)CCO` it is 1.24. In turn, `O=C1C[C@@](C(=O)NCc2ccccc2)(c2ccc([N+](=O)[O-])cc2)[C@@H](c2ccc(CO)cc2)N1CC12CC3CC(CC(C3)C1)C2` returned a composite z-score of 0.939. As to `COC(=O)c1c(CC[C@@H](CO)NC(=O)N[C@H](Cc2ccccc2)Cn2cc(-c3ccccn3)nn2)oc(C(C)=O)c1C(=O)OC`, the composite z-score came out at 0.813. The compound `COC(=O)[C@]1(CCC(=O)OC(C)(C)C)N=C(c2ccc(OCCCO)cc2)O[C@@H]1c1ccccc1` returned a composite z-score of 0.791.
